A selection: hits, their analogues and other compounds. The true share with any hit is near 7.6%.
NS3h inh CB = blocks HCV NS3 helicase binding to DNA; inhibition, % at 100 µM; NS3h Cy5-dT15 DNA binding, fluorescence polarization; 16,000 tested, 1.6% active;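 active means inhibition above the average over every tested compound plus 3 SD, cut at about 40% in these data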
Cy5 interf NS3h = counter-screen for HCV NS3 helicase inhibitors: fluorescence interference. fluorescence interference ratio at 100 µM. Cy5-dT15 DNA with NS3h; actives lie on both sides; signal over control mean, under 1 quenches. 16,000 tested, 6% active. AID 720488;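 active means compound fluorescence over control fluorescence at most 0.8, a quencher, or at least a set upper limit, an enhancer; inactive means ratio between 0.8 and the set upper limit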
Numbers stand for hits; . = inactive.

SMILES	NS3h inh CB	Cy5 interf NS3h
O=C(O)CCN1C(=O)/C(=C/c2ccc(Cl)c([N+](=O)[O-])c2)SC1=S	.	0.7
O=C1NC(=S)N(c2ccc(F)cc2)C(=O)/C1=C/c1ccc(F)cc1	.	0.65
CC(=O)C(C(=O)c1ccccc1)C1(O)C(=O)Nc2ccccc21 (stereo not given)	.	0.79
C=CCN(CC=C)Cn1[nH]c(=O)ccc1=O	.	0.75
COc1ccc(C2=C/C(=C/c3cccs3)C(=O)O2)cc1	.	.
COc1ccc(N2C(=O)c3ccccc3NC2c2cccc(F)c2)cc1 (stereo not given)	.	.
Cn1cnc2cc(Nc3nnc(-c4ccc(Cl)cc4)c4ccccc34)ccc21	.	0.7
CCN1C(=O)/C(=C\c2cccc(OCCOc3cccc(OC)c3)c2)SC1=S	.	.
O=S(=O)(c1ccc2c(c1)Cc1cc(S(=O)(=O)n3cnc4ccccc43)ccc1-2)n1cnc2ccccc21	.	0.64
CN=C(NOCc1ccccc1)c1nonc1N	.	.
COc1ccc(C(=O)Oc2cccc(C(=S)N3CCOCC3)c2)cc1	.	.
COc1cccc(CN2CCN(Cc3cc(OC)cc(OC)c3)CC2)c1	.	.
Cc1ccc(C2CC(C(F)(F)F)n3nc(C(=O)Nc4c(C)n(C)n(-c5ccccc5)c4=O)c(Cl)c3N2)cc1 (stereo not given)	.	.
COc1ccc(-n2c(=O)c3c4c(sc3n3c(SCC(N)=O)nnc23)CCCC4)cc1	.	.
O=C(CSc1nc2ccc([N+](=O)[O-])cc2[nH]1)c1ccc(Br)cc1	.	0.61
COC(=O)CN(Cc1ccccc1)S(=O)(=O)c1ccc(NC(C)=O)cc1	.	.
COc1ccc(N(CC(=O)Nc2ccc(Cl)cc2C)S(=O)(=O)c2ccc(C)c([N+](=O)[O-])c2)cc1	.	0.68
COc1ccc(N(CC(=O)NCC(C)C)S(=O)(=O)c2ccc(C)cc2)cc1	.	.
Cc1ccc(N2C(=O)/C(=C/C=C/c3ccccc3)C(=O)NC2=S)cc1	.	0.72
CCOc1cccc(C(=O)Nc2nc3ccc(C)cc3s2)c1	.	0.69
Cc1c(NC(=O)/C=C/c2ccccc2)c(=O)n(-c2ccccc2)n1C	.	.
CCN(CC)/C(=N\OCc1ccc(Cl)cc1Cl)c1nonc1N	.	0.67
O=C(Cc1ccccc1)NC(c1ccco1)c1ccc2cccnc2c1O (stereo not given)	.	.
CC(=O)Nc1ccccc1NC(=O)c1ccc(Br)cc1	.	1.22
CCOc1ccc(NC(=O)CN(c2ccc(C)cc2)S(=O)(=O)c2ccc(OC)c(OC)c2)cc1	.	.
SMILES	NS3h inh CB	Cy5 interf NS3h
Cc1ccc(NC(=O)C(=O)NCC(C)C)c(C)c1	.	.
COC(=O)COc1ccc(C=C2C(=O)NC(=S)NC2=O)cc1OC	.	.
CCN(CC)c1ccc(NC(=O)c2ccc(Br)cc2)cc1	.	.
Cc1cc(Cl)ccc1NC(=O)c1ccc(I)cc1	.	.
COc1ccc(CN2CCN(Cc3ccc(C)cc3)CC2)cc1OC	.	.
CCOC(=O)c1sc(NC(=O)c2cncc(Br)c2)nc1C	.	.
CC(=O)Nc1ccc(NC(=O)c2ccccc2OC(F)F)cc1	.	0.77
COc1cc(C=C2C(=O)NC(=O)NC2=O)ccc1OCCSc1ccc(C)cc1	.	.
CCOC(=O)C1=C(C)N=c2s/c(=C\c3cccs3)c(=O)n2C1c1ccc(SC)cc1 (stereo not given)	.	.
COc1ccc(/C=C/C(=O)c2ccc(Cl)cc2)c(OC)c1	.	.
CSc1ccc(/C=C/C(=O)c2ccc(NC(=O)c3cccs3)cc2)cc1	.	0.71
Cc1ccc(OCCOc2cccc(/C=C3/SC(=S)N(C)C3=O)c2)cc1C	.	.
COC(=O)c1ccccc1NC(=O)Cn1cnc([N+](=O)[O-])n1	.	0.69
COc1ccc(C(=O)CC(c2ccc(C(C)C)cc2)S(=O)(=O)c2ccc(C)cc2)cc1 (stereo not given)	.	0.732
CCOc1cc(/C=C2/SC(=S)N(C)C2=O)ccc1OCCOc1ccc(C)c(C)c1	.	.
C=CCCCC(=O)Nc1ccc(Cl)cc1Cl	.	.
Cc1ccc(CN2CCN(S(C)(=O)=O)CC2)cc1	.	0.68
O=C(c1cc2nc(-c3cccs3)cc(C(F)(F)F)n2n1)N1CCc2ccccc2C1	.	.
Cc1ccccc1CN1CCN(S(C)(=O)=O)CC1	.	.
S=C(c1cccc(OCc2ccccc2)c1)N1CCOCC1	.	0.64
CCOc1ccc(/C=C2\N=C(c3ccccc3F)OC2=O)cc1	52.6	.
COc1cc(/C=C2\C(=O)NN(c3ccccc3)C2=O)ccc1OCc1ccccc1F	.	0.56
COc1ccc(C(=O)Nc2ccc(C)cc2C)cc1OC	.	.
COc1ccc(NC(=O)c2ccc(Cl)cc2)cc1Cl	.	.
Cc1ccc(NC(=O)N(Cc2ccccc2)C(C)C2CC2)cc1 (stereo not given)	.	0.6
SMILES	NS3h inh CB	Cy5 interf NS3h
CCOC(=O)C(C)Sc1nnnn1-c1ccccc1 (stereo not given)	.	.
Cc1cc(C)c(OCCCCN2CCCC2)c(Cl)c1	.	.
CCOc1ccc(/C=C2\C(=O)NC(=S)N(c3ccc(C)cc3)C2=O)cc1Cl	.	.
CS(=O)(=O)N1CCN(Cc2ccccc2[N+](=O)[O-])CC1	.	0.72
CC(=O)c1ccc(N2CCN(S(=O)(=O)c3ccccc3)CC2)c(F)c1	.	0.79
CCOc1ccc(C2=C/C(=C/c3cccs3)C(=O)O2)cc1	43.8	.
Cc1cc2ncn(C(=O)c3ccc([N+](=O)[O-])cc3)c2cc1C	.	.
CCOC(=O)COc1c(Cl)cc(C=C2C(=O)NC(=S)NC2=O)cc1Cl	.	.
COc1ccc(OC)c(NC(=O)/C(=C/c2ccccc2)c2ccccc2)c1	.	0.61
COc1c(Cl)cc(C(=O)Nc2cccc(C(F)(F)F)c2)cc1Cl	.	0.53
Cc1cccc(NCCC(=O)c2cccs2)c1C	.	0.781
Cc1ccc(N2NC(=O)/C(=C/c3cccs3)C2=O)cc1Cl	.	.
COC(=O)C1=C(C)NC2=C(C(=O)c3ccccc32)C1c1ccc(OCc2ccc([N+](=O)[O-])cc2)cc1 (stereo not given)	.	.
O=C(Nc1ccccc1Cl)C1CN(S(=O)(=O)c2ccccc2)CCN1S(=O)(=O)c1ccccc1 (stereo not given)	.	1.4
Cn1ccnc1/C=C(/OC(=O)c1ccc(Cl)cc1)c1ccc(Cl)cc1	.	.
Cc1cccc(OCC(=O)O/N=C(/N)Cc2ccc(Cl)cc2)c1	.	.
COC(=O)CNC(=O)Cc1ccccc1[N+](=O)[O-]	.	.
O=C(NC(CS)C(=O)O)c1cncc(O)c1 (stereo not given)	.	0.64
Cc1ccc(N2C(=O)c3ccccc3NC2c2ccccc2F)cc1 (stereo not given)	.	.
Cc1c(Br)c([N+](=O)[O-])nn1CC(=O)N1CCc2ccccc2C1	.	0.56
O=C1/C(=C/c2cccc3ccccc23)SC(=S)N1C1CCS(=O)(=O)C1 (stereo not given)	.	.
CCC1=NN2C(=N)/C(=C/c3ccc(-c4ccc([N+](=O)[O-])cc4OC)o3)C(=O)N=C2S1	.	1.2
CC(=O)NC(c1ccc(N(C)C)cc1)c1ccc2cccnc2c1O (stereo not given)	.	.
COc1ccc(C(=O)/C=C/Nc2ccc(Cl)cc2[N+](=O)[O-])cc1OC	.	0.22
CSc1ccc(S(=O)(=O)N(CC(=O)Nc2cccc(Br)c2)c2ccc(C)cc2)cc1	.	.
SMILES	NS3h inh CB	Cy5 interf NS3h
COc1ccc(OC)c(S(=O)(=O)NCc2ccco2)c1	.	.
CCc1ccc(NC(=O)c2ccc(Cl)cc2Cl)cc1	.	.
COc1cc(/C=c2\sc3nc4ccccc4n3c2=O)ccc1OS(=O)(=O)c1ccccc1[N+](=O)[O-]	.	1.2
COc1c(Cl)cc(C(=O)Nc2c(C)cccc2C)cc1Cl	.	.
CN(C)CCNC(=O)c1ccc(F)cc1	.	.
CC(C1CC1)N(Cc1ccccc1)C(=O)c1ccc(F)cc1 (stereo not given)	.	0.59
O=C(Nc1ccccc1Br)C1CN(S(=O)(=O)c2ccccc2)CCN1S(=O)(=O)c1ccccc1 (stereo not given)	.	.

Assay outcomes (PubChem)
